Activity calls are given as the source filed them. How the source made its calls: active means hit-call score of the fitted dose curve at least 0.9, where 1 is the maximum; inactive means score below 0.9.
What was measured:
Settings in all cases: mRNA level, 48 h; actives raise or lower the signal
[1] = read-out: Cyclin Dependent Kinase Inhibitor 1A (CDKN1A), CDKN1A (gene 1026); assay: LTEA_HepaRG_CDKN1A: Life Technologies and Expression Analysis (LTEA) Assay for Cyclin Dependent Kinase Inhibitor 1A (CDKN1A) using HepaRG (AID 2283450)
How it was run: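 Gain or loss of CDKN1A transcript is scored by bidirectional fitting against 0.5% DMSO vehicle. Human HepaRG cultures receive chemicals for 48 h across an 8-point series peaking at 100 uM; expression comes from qRT-PCR.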

[2] = read-out: Cyclin D1 (CCND1), CCND1 (gene 595); assay: LTEA_HepaRG_CCND1: Life Technologies and Expression Analysis (LTEA) Assay for Cyclin D1 (CCND1) using HepaRG (AID 2283451)
How it was run: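 Expression change is measured by qRT-PCR in HepaRG cells after 48 h treatment across eight concentrations topping at 100 uM, with duplicate wells and DMSO (0.5%) serving as baseline for bidirectional fitting.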

[3] = read-out: catalase (CAT), CAT (gene 847); assay: LTEA_HepaRG_CAT: Life Technologies and Expression Analysis (LTEA) Assay for catalase (CAT) using HepaRG (AID 2283452)
How it was run: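 HepaRG cells in serum-free induction medium, 0.5% DMSO vehicle, exposed 48 h in duplicate over 8 half-log concentrations from 100 uM. CAT mRNA measured by qRT-PCR, normalized to ACTB, GAPDH, POLR2A; bidirectional fit versus DMSO.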

[4] = read-out: flavin-containing dimethylaniline monooxygenases 3 (FMO3), FMO3 (gene 2328); assay: LTEA_HepaRG_FMO3: Life Technologies and Expression Analysis (LTEA) Assay for flavin-containing dimethylaniline monooxygenases 3 (FMO3) using HepaRG (AID 2283453)
How it was run: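 Differentiated HepaRG cells in serum-free induction medium, exposed 48 h in duplicate to 8 half-log concentrations up to 100 uM in 0.5% DMSO. FMO3 mRNA by qRT-PCR, normalized to ACTB, GAPDH, POLR2A; bidirectional fit vs DMSO.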

[5] = read-out: Cytochrome P450 (CYP1A1), CYP1A1 (gene 1543); assay: LTEA_HepaRG_CYP1A1: Life Technologies and Expression Analysis (LTEA) Assay for Cytochrome P450 (CYP1A1) using HepaRG (AID 2283454)
How it was run: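 Using HepaRG cultures with 0.5% DMSO as vehicle, eight-concentration exposures (max 100 uM) lasted 48 h. Transcript levels were measured by TaqMan qRT-PCR and normalized to ACTB, GAPDH and POLR2A.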

[6] = read-out: CFLAR gene, CFLAR (gene 8837); assay: LTEA_HepaRG_CFLAR: Life Technologies and Expression Analysis (LTEA) Assay for CFLAR gene using HepaRG (AID 2283455)
How it was run: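 Differentiated HepaRG cells in serum-free induction medium were exposed 48 h in duplicate to eight half-log concentrations up to 100 uM in 0.5% DMSO; mRNA measured by TaqMan qRT-PCR, normalized to ACTB, GAPDH, POLR2A; bidirectional fitting versus DMSO.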

[7] = read-out: Forkhead box O1 (FOXO1), FOXO1 (gene 2308); assay: LTEA_HepaRG_FOXO1: Life Technologies and Expression Analysis (LTEA) Assay for Forkhead box O1 (FOXO1) using HepaRG (AID 2283456)
How it was run: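 Differentiated HepaRG cells, in serum-free induction medium with 0.5% DMSO, exposed 48 h in duplicate to 8-point half-log series from 100 uM. FOXO1 mRNA measured by TaqMan qRT-PCR, normalized to ACTB, GAPDH, POLR2A; bidirectional fit versus DMSO.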

[8] = read-out: growth arrest and DNA damage 45 (GADD45A), GADD45A (gene 1647); assay: LTEA_HepaRG_GADD45A: Life Technologies and Expression Analysis (LTEA) Assay for growth arrest and DNA damage 45 (GADD45A) using HepaRG (AID 2283458)
How it was run: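 Cells plated and cultured 48 h, switched to serum-free induction medium, then dosed for 48 h (100 uM top, half-log dilutions, 0.5% DMSO). RNA was isolated and transcript measured by Fluidigm qRT-PCR.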

[9] = read-out: Forkhead box O3 (FOXO3), FOXO3 (gene 2309); assay: LTEA_HepaRG_FOXO3: Life Technologies and Expression Analysis (LTEA) Assay for Forkhead box O3 (FOXO3) using HepaRG (AID 2283459)
How it was run: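 Differentiated human HepaRG cells, 48 h post-plating, exposed in duplicate for 48 h in serum-free induction medium; 8-point half-log series from 100 uM in 0.5% DMSO. FOXO3 mRNA by TaqMan qRT-PCR, normalized to ACTB/GAPDH/POLR2A; bidirectional fit versus DMSO.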

[10] = read-out: ABC Transporter (ABCB1), ABCB1 (gene 5243); assay: LTEA_HepaRG_ABCB1: Life Technologies and Expression Analysis (LTEA) Assay for ABC Transporter (ABCB1) using HepaRG (AID 2283460)
How it was run: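 HepaRG cells exposed in duplicate for 48 h in serum-free induction medium to eight half-log concentrations up to 100 uM in 0.5% DMSO. ABCB1 mRNA quantified by qRT-PCR, normalised to ACTB, GAPDH and POLR2A; fitted bidirectionally versus DMSO.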

[11] = read-out: growth arrest and DNA damage 45 (GADD45B), GADD45B (gene 4616); assay: LTEA_HepaRG_GADD45B: Life Technologies and Expression Analysis (LTEA) Assay for growth arrest and DNA damage 45 (GADD45B) using HepaRG (AID 2283461)
How it was run: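 Human HepaRG monolayers receive chemicals for 48 h at eight half-log concentrations, highest 100 uM, in 0.5% DMSO. Expression is measured by TaqMan qRT-PCR and normalized to ACTB, GAPDH and POLR2A.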

[12] = read-out: ABC Transporter (ABCB11), ABCB11 (gene 8647); assay: LTEA_HepaRG_ABCB11: Life Technologies and Expression Analysis (LTEA) Assay for ABC Transporter (ABCB11) using HepaRG (AID 2283463)
How it was run: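 Differentiated human HepaRG cells in serum-free induction medium, dosed in duplicate for 48 h. Eight-point half-log series from 100 uM in 0.5% DMSO; ABCB11 mRNA by qRT-PCR, normalized to ACTB, GAPDH, POLR2A, fitted bidirectionally versus DMSO.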

[13] = read-out: ABC Transporter (ABCC2), ABCC2 (gene 1244); assay: LTEA_HepaRG_ABCC2: Life Technologies and Expression Analysis (LTEA) Assay for ABC Transporter (ABCC2) using HepaRG (AID 2283464)
How it was run: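 After plating and 48 h culture, HepaRG medium is replaced with serum-free induction medium and chemicals are added (8 concentrations, max 100 uM, 0.5% DMSO) for 48 h. Total RNA then undergoes qRT-PCR for ABCC2 with housekeeping normalization.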

[14] = read-out: Broad substrate specificity ATP-binding cassette transporter ABCG2 (Homo sapiens) (UniProt Q9UNQ0); assay: LTEA_HepaRG_ABCG2: Life Technologies and Expression Analysis (LTEA) Assay for ABC Transporter (ABCG2) using HepaRG (AID 2283465)
How it was run: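 Differentiated HepaRG cells were exposed for 48 h in serum-free induction medium to 8 half-log concentrations, top 100 uM, in 0.5% DMSO. ABCG2 mRNA was measured by qRT-PCR, normalized to ACTB, GAPDH and POLR2A, with bidirectional fitting versus DMSO.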

[15] = read-out: Peroxisomal acyl-coenzyme A oxidase 1 (ACOX1) gene, ACOX1 (gene 51); assay: LTEA_HepaRG_ACOX1: Life Technologies and Expression Analysis (LTEA) Assay for Peroxisomal acyl-coenzyme A oxidase 1 (ACOX1) gene using HepaRG (AID 2283467)
How it was run: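 HepaRG cells, plated 48 h then switched to serum-free induction medium, were exposed in duplicate for 48 h to 8-point half-log concentrations up to 100 uM in 0.5% DMSO. ACOX1 mRNA was measured by qRT-PCR, normalized to ACTB/GAPDH/POLR2A, and fitted bidirectionally versus DMSO.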

[16] = read-out: Alkaline Phosphatase, Placental (ALPP) gene, ALPP (gene 250); assay: LTEA_HepaRG_ALPP: Life Technologies and Expression Analysis (LTEA) Assay for Alkaline Phosphatase, Placental (ALPP) gene using HepaRG (AID 2283468)
How it was run: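 Using human liver HepaRG cells, chemicals are tested in duplicate over 48 h at half-log concentrations topping at 100 uM; phenobarbital 1 mM serves as induction control. ALPP mRNA change by qRT-PCR, bidirectional fit against vehicle.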

[17] = read-out: Cyclin D2 (CCND2), CCND2 (gene 894); assay: LTEA_HepaRG_CCND2: Life Technologies and Expression Analysis (LTEA) Assay for Cyclin D2 (CCND2) using HepaRG (AID 2283449);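 further: CCND2 transcript measured by TaqMan qRT-PCR and normalised to three housekeeping genes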
How it was run: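 Chemicals in 0.5% DMSO, eight half-log concentrations from 100 uM top, were applied in duplicate for 48 h to human HepaRG cells in serum-free induction medium. CCND2 mRNA by TaqMan qRT-PCR, normalised to ACTB/GAPDH/POLR2A; bidirectional fit versus DMSO.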

[18] = read-out: ATP-citrate lyase (ACLY), ACLY (gene 47); assay: LTEA_HepaRG_ACLY: Life Technologies and Expression Analysis (LTEA) Assay for ATP-citrate lyase (ACLY) using HepaRG (AID 2283466)
How it was run: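 Differentiated HepaRG cells exposed 48 h in serum-free induction medium to eight half-log concentrations up to 100 uM in 0.5% DMSO, duplicates. Transcript measured by Fluidigm TaqMan qRT-PCR, normalized to ACTB, GAPDH, POLR2A; bidirectional fit versus DMSO.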

Measured: outcome

Sequence of Broad substrate specificity ATP-binding cassette transporter ABCG2 (Homo sapiens) (Q9UNQ0 whole entry, looked up): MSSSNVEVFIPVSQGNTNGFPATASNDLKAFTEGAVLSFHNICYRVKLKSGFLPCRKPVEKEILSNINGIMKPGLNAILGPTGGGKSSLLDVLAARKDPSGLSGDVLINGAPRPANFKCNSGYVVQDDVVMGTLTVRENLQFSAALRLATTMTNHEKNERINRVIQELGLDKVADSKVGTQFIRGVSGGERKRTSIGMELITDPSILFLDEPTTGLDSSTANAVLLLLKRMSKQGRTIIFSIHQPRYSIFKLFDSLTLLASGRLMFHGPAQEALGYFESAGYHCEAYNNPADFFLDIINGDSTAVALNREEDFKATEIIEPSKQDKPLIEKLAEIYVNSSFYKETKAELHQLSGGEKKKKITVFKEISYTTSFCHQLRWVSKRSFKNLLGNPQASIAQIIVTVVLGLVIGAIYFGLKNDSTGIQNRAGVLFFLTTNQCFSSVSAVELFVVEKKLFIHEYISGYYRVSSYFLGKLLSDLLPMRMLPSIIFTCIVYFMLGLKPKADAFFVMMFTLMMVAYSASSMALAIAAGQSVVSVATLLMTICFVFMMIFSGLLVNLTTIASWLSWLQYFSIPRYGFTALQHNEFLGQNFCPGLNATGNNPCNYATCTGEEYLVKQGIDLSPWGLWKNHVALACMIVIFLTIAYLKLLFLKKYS

Oc1cccc(O)c1
inactive: [1] | [2] | [3] | [4] | [5] | [6] | [7] | [8] | [9] | [10] | [11] | [12] | [13] | [14] | [15] | [16]

COCC(C)O (centres undefined)
inactive: [17] | [1] | [3] | [4] | [5] | [6] | [7] | [8] | [9] | [10] | [11] | [12] | [13] | [14] | [15] | [16]

COC(=O)CCCCC(=O)OC
inactive: [1] | [3] | [4] | [5] | [6] | [7] | [8] | [9] | [10] | [11] | [12] | [13] | [14] | [18] | [15] | [16]

C[C@@H]1C[C@H]2[C@@H]3CCC4=CC(=O)C=C[C@]4(C)[C@@]3(F)[C@@H](O)C[C@]2(C)[C@@]1(O)C(=O)COP(=O)(O)O
inactive: [17] | [1] | [3] | [4] | [5] | [6] | [7] | [8] | [9] | [10] | [11] | [12] | [13] | [14] | [15] | [16]
